Compound activity as filed in PubChem.
Compounds with a hit are over-represented: about 9.5% of the library has one in this group of screens.
NS1 function inh – blocks influenza NS1 protein function; Potency, µM (top dose mostly 46.1 µM), without a hit: at the highest dose activity, positive = more growth; actives 0.4% (n = 270,000); AID 2326; also: actives are rising curves; nearly all actives have a fitted effect of over 50% in size
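In this qHTS, NS1 from influenza A is expressed in budding yeast, where it slows growth. Cells are switched from glucose to 2% galactose medium (pH 6.0, -URA), treated with compound, and growth recovery is read at OD600.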
Pf growth 96h – P. falciparum growth inhibition at 96 hours; P. falciparum luciferase reporter growth, 96 h; Potency, µM (highest dose often 28.7 µM), inactives show top-dose activity change, negative = inhibition, most hits filed as inhibitors; actives 6.9% (n = 320,000); AID 504834; active = well fitted inhibition curve with a large enough effect; inconclusive = small, poorly fitted or top-dose-only effect, or another doubt; inactive = no such curve, though single readings can be large or run the other way; also: % is scaled to controls: 0 for no effect and ±100 for the full control effect
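Readout is luminescence from an integrated firefly luciferase in P. falciparum. Red cells, 2% hematocrit and 0.05% parasitemia final, were cultured with compound through two parasite generations (96 hours) at 37 C, 5% CO2.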
RE007 growth inh – less growth of the S. pombe RE007 Vpr strain; S. pombe RE007 Vpr strain, BacTiter-Glo ATP luminescence, 24 h; Potency, µM (top dose mostly 92.2 µM), for the others: at the highest dose activity change, negative = less growth, actives largely listed as inhibitors; actives 0.21% (n = 360,000); AID 651644; active = well fitted falling curve with a large enough effect; inconclusive = small, poorly fitted or top-dose-only effect; inactive = no such curve, though single readings can be large or run the other way; also: % is scaled to controls: 0 for no effect and ±100 for the full control effect; nearly all actives have a fitted effect of over 50% in size
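Fission yeast strain RE007, carrying one chromosomally integrated HIV-1 vpr copy, was seeded at OD 0.01 in PMG+AL medium with 23 nL pinned compound. After 24 h at 30 °C and 99% humidity, viability was read by BacTiter-Glo luminescence.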
SARS PLP yeast – SARS-CoV PLP inhibition in yeast | Potency, µM (doses to about 32.9 µM), inactives show top-dose activity, positive = growth rescue, usual class: activators | actives 0.19% (n = 330,000) | S. cerevisiae expressing SARS-CoV PLpro, growth rescue | AID 485353; also: 0% is about no effect; nearly all actives have a fitted effect of over 55% in size
Pf growth 48h – P. falciparum growth inhibition at 48 hours (one generation); AID 504832; actives 5.9% (n = 310,000); P. falciparum luciferase growth in erythrocytes, 48 h; Potency, µM (top dose mostly 28.7 µM), for the others: at the highest dose activity change, negative = inhibition, hits mostly inhibitors; active = well fitted inhibition curve with a large enough effect; inconclusive = small, poorly fitted or top-dose-only effect, or another doubt; inactive = no such curve, though single readings can be large or run the other way; also: % is scaled to controls: 0 for no effect and ±100 for the full control effect
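Here the parasites carry a stable luciferase gene and grow inside erythrocytes in Albumax-based RPMI medium with compound for one erythrocytic cycle. Activity is scored as loss of luminescent signal.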
The depositor's hits bear a star; ? = inconclusive; / = no result shown; ! = not confirmed by another sample; [ ] = remark or other dose. Unless noted, calls follow the shape of the full dose curve. Potency is read from the fitted curve at half-maximal effect.

SMILES | NS1 function inh | Pf growth 96h | RE007 growth inh | SARS PLP yeast | Pf growth 48h
O=C(COC(=O)C1CCN(C(=O)c2ccc(Cl)cc2)CC1)Nc1ccccc1F | / | 22.0% | -5.6% | 7.0% | 0.0%
C=C1CCN(c2ccc(C(=O)NCc3ccc(OC)cc3)cc2[N+](=O)[O-])CC1 | / | / | -0.8% | / | /
Cc1ccc(OCCn2c(NC(=O)c3ccco3)nc3ccccc32)cc1 | -7.0% | ? | -3.2% | -4.4% | 2.94µM*
CCCCN(C(=O)CSc1cc(C)c2ccc(OC)cc2n1)c1c(N)n(Cc2ccccc2)c(=O)[nH]c1=O | ? | 11.7µM* | 2.8% | -3.9% | -16.3%
Cc1cc(-c2nnc(CCC(=O)NC(C)c3ccc(F)cc3)o2)no1 (stereo not drawn) | 2.0% | ? | 1.0% | -0.7% | 40.8%
COc1cc(NC(=O)COC(=O)Cc2ccsc2)cc(OC)c1 | / | 14.3% | -6.4% | 1.5% | 17.6%
CC1CCCCN1S(=O)(=O)c1ccc(C(=O)Nc2nnc(C3CC3)o2)cc1 (stereo not drawn) | -20.8% | 11.7µM* | -1.8% | -1.9% | ?
CCOC(=O)c1c(NC(=O)CC(C)C)sc(C(C)=O)c1C | 2.9% | ? | -7.7% | -13.1% | ?
COC(=O)C(CCSC)NC(=O)c1cc2c(n(-c3ccc(C)cc3)c1=O)CCCC2=O (stereo not drawn) | 4.6% | ? | -4.2% | -1.5% | 22.7%
Oc1ccc(-c2nc3ccc4ccccc4c3c3c2CCC3)cc1O | 9.5% | 6.3% | 1.2% | -53.3% | 14.7µM*
Cc1cc(C)n(-c2nc(Nc3ccccc3)nc(-n3nc(C)cc3C)n2)n1 | -17.1% | -0.3% | -12.1% | -3.9% | ?
CN(C)c1ccc(C(=O)N2CCN(c3cc(C(F)(F)F)nc4ccccc34)CC2)cc1 | 3.0% | 13.1µM* | -5.4% | -5.5% | ?
CCOc1ccc(S(=O)(=O)Nc2ccccc2C(=O)N2CCOCC2)cc1 | -5.4% | 0.6% | 4.1% | 1.0% | 13.5%
CCCCC1(Cc2cccc([N+](=O)[O-])c2)C(=O)N(c2ccccc2)N(c2ccccc2)C1=O | -5.9% | ? | 8.7% | -12.0% | 3.7µM*
O=C(C1CCCCC1)N1CCC(c2nc3ccccc3[nH]2)CC1 | -7.9% | 9.28µM* | 1.5% | -6.5% | -25.4%
C=CCn1c2ccccc2c(=O)c2cc(C#Cc3ccccn3)ccc21 | / | 2.08µM* | -8.6% | -1.7% | ?
COc1ccc(/C=N/n2nnnc2N)c(OC)c1 | -2.2% | 91.6% | 3.4% | -2.3% | 59.0%
CCc1c(O)nc(SCC(=O)N(CC)CC)[nH]c1=O | 4.0% | 13.1µM* | 22.0% | 0.3% | ?
COc1ccc(N2CC(C(=O)Nc3nnc(SCCC4OCCO4)s3)CC2=O)cc1 (stereo not drawn) | -0.6% | 13.1µM* | -7.1% | -5.5% | ?
O=C(OCC(=O)N1CCC(c2ccccc2)=N1)c1ccc([N+](=O)[O-])s1 | / | ? | 15.8µM* | -27.0% | ?
Cc1nn(C)c(C)c1S(=O)(=O)N(CC(=O)Nc1ccccn1)c1ccc(C(C)C)cc1 | -55.0% | ? | 9.1% | 2.9% | 3.0%
C[C@@H]1C(SC2Cn3cnc[n+]3C2)=C(C(=O)[O-])N2C(=O)[C@H]([C@@H](C)O)[C@@H]12 (stereo partly drawn) | / | 4.2% | / | / | -11.6%
COc1cscc1C(N)=O | 1.2% | ? | 3.2% | 1.4% | -23.1%
O=C(Nc1ccn(CCCNCc2ccc3c(c2)OCO3)c(=O)n1)OCc1ccccc1 | / | / | 6.1% | / | /
Cn1c(C23CC4CC(CC(C4)C2)C3)n[nH]c1=S | 23.0% | 41.9% | -13.6% | 12.6µM* | ?
SMILES | NS1 function inh | Pf growth 96h | RE007 growth inh | SARS PLP yeast | Pf growth 48h
CCC(c1nnnn1CC1CCCO1)N(CCN1CCOCC1)Cc1cc2cc(C)ccc2[nH]c1=O (stereo not drawn) | 2.24µM* | ? | -12.1% | 0.8% | -13.4%
Cc1cc(C)cc(OCC(=O)Nc2ccc(N3CCCC3)cc2)c1 | 17.4% | 140.3% | -5.5% | 3.9% | ?
COc1ccc(S(=O)(=O)N2CCCCC2)cc1NC(=O)c1ccc(Cl)nc1 | / | ? | 13.1% | -2.4% | 14.7µM*
CCCCn1c(N)c(N(CC(C)C)C(=O)c2cc(-c3ccc(F)cc3)nc3ccccc23)c(=O)[nH]c1=O | / | ? | -20.2% | 2.4% | 11.7µM*
CCc1ccc(NC(=O)CSc2nc(NS(=O)(=O)c3ccccc3)cc(=O)[nH]2)cc1 | 8.0% | 4.15µM* | -3.2% | 0.9% | ?
NC(=S)N/N=C/c1c(O)ccc2ccccc12 | 0.7% | ? | -7.4% | 1.6% | 4.65µM*
COc1ccc(CCNCC(O)COc2ccc(OC)cc2C(C)(C)C)cc1 (stereo not drawn) | -8.0% | 2.33µM* | 5.7% | -2.6% | 2.33µM*
c1ccc(-c2nnc(N3CCN(c4ccccn4)CC3)c3ccccc23)cc1 | -71.0% | / | 18.5% | -17.2% | 7.38µM*
COC(=O)CCSc1nc(N2CCOCC2)c2c(c1C#N)CC(C)(C)OC2 | -2.5% | ? | -4.9% | 0.5% | ?
O=S(=O)(Nc1cccc2cccnc12)c1ccc(S(=O)(=O)N2CCCC2)cc1 | -13.1% | ? | 0.0% | 10.3% | 10.4µM*
COc1ccc([N+](=O)[O-])cc1NC(=O)Nc1cccc(Cl)c1 | -18.9% | 86.7% | -11.9% | 11.4% | 9.28µM*
Cc1ccc(-c2nnn(CC(=O)N(Cc3cccs3)C(C(=O)NC3CCCC3)c3ccncc3)n2)cc1 (stereo not drawn) | -20.0%[9.22 µM] | ? | -4.0% | 22.0% | 5.86µM*
CCOC(=O)c1cnc2c(C)cccc2c1NCc1ccco1 | -9.1% | ? | 0.8% | -5.6% | ?
COc1ccc(C(=O)NNC(=O)C(Cc2ccc(O)cc2)NC(=O)c2ccccc2NC(=O)c2ccc(OC)cc2)cc1 (stereo not drawn) | 7.0% | 60.6% | -7.7% | 19.0% | ?
O=C1CN(C(=O)COC(=O)c2ccccc2NC(=O)c2ccco2)c2ccccc2N1 | -1.1% | 13.1µM* | 20.3% | ? | -10.4%
CC1Nc2ncnc(N3CCOCC3)c2N(Cc2ccc(Cl)cc2)C1=O (stereo not drawn) | / | ? | 5.1% | -3.4% | ?
CCOc1ccc(CCNC(=O)C2CCCN(c3nn4c(=O)cc(C)nc4s3)C2)cc1OCC (stereo not drawn) | -19.9% | 0.147µM* | 5.4% | -4.5% | ?
O=C1c2cccnc2C(Nc2ccc(Br)cc2Br)N1Cc1cccs1 (stereo not drawn) | / | 6.57µM* | / | -0.1% | ?
Cc1cc2oc(=O)c(CC(=O)NCCCN(C)C)c(C)c2c2occ(C(C)(C)C)c12 | 2.1% | 1.85µM* | 2.0% | -0.9% | 2.62µM*
Cc1cc(N/N=C/c2ccc([N+](=O)[O-])o2)nc2ccccc12 | -1.4% | 5.86µM* | -21.6% | -25.5% | 4.65µM*
CCOC(=O)C1=C(Cc2ccc(F)cc2)C(=O)c2ccccc2C1=O | -187.2% | 8.28µM* | ? | -34.1% | /
Cc1cc(/C=C2/C(=N)N3C(=NC2=O)SN=C3S(C)(=O)=O)c(C)n1-c1ccc(F)cc1 | / | -17.9% | 12.0% | 1.7% | ?
Nc1cc(=O)nc(SCC(=O)NC2CCCCC2)n1-c1ccccc1 | 5.6% | -12.2% | 21.5% | 4.7% | 4.3%
